Here are results for 45 compounds from publication PMC4552634, “A New Set of Chemical Starting Points with Plasmodium falciparum Transmission-Blocking Potential for Antimalarial Drug Discovery” (PLoS ONE, 2015).

Among all 13,000 compounds or so, about 3,200 (25%) showed an effect of 50% or more. The list shows a part of the results.

In general, % Inhibition refers to the change of the read-out against control, counted positive when it falls.

The assay relates to P. falciparum stage V gametocytes. The arrangement: BacTiter-Glo ATP luminescence viability of purified stage V gametocytes in 384-well plates, per cent inhibition versus DMSO. To be noted: 48 h, 5 µM; inhibitor.
In the case of `O=C(NCCCCN1CCC(c2cccc3ccccc23)CC1)c1ccc(-c2ccc(C(F)(F)F)cn2)cc1` [TCMDC-138570], the “% Inhibition” value was found to be -25.01%. The result for `O=C(Cc1ccccc1)NC(CCN1CCC(N(C2CC2)S(=O)(=O)c2cccc(C(F)(F)F)c2)CC1)c1ccc(Cl)c(Cl)c1` (stereo not drawn) [TCMDC-141710] reads 20.7%. With `Cc1ccc(/C=C2/SC(=Nc3ccccc3)NC2=O)c(C)c1` [TCMDC-124428] the figure was 45.43%; with `COc1cc(-c2[nH]c(-c3ccc(OCCN(C)C)cc3)cc2-c2ccncc2)ccc1Cl` [TCMDC-141225], -13.45%. In the case of `Nc1ccc(-c2nc3cc(C4=N[C@H]5CCCC[C@H]5N4)ccc3o2)cc1[N+](=O)[O-]` [TCMDC-137253], the “% Inhibition” value is 108.2%. With `Cn1cccc1C(=O)Nc1cccc(-c2nn3ccccc3c2-c2ccnc(Nc3ccc4c(c3)OCCO4)n2)c1` [TCMDC-135663], the “% Inhibition” value is recorded as -4.275%. With `Cc1ccc(C(C#N)c2ccc3c(C(F)(F)F)cc(C(F)(F)F)nc3n2)cc1` (stereo not drawn) [TCMDC-123762] the figure was -33.32%. With `CCCCCN1CCCN(Cc2cccc(NC(=O)c3ccc(-c4ccccc4)cc3)c2)CC1` [TCMDC-141845] the figure was -85.57%; with `O=C1O[C@H](c2ccccc2)[C@H](c2ccccc2)N(C(=O)OCc2ccccc2)[C@H]1Cc1ccccc1C1CCCC1` [TCMDC-137303], 5.453%.

`Cn1nc(-c2ccc(NC(=O)Nc3cc(C(F)(F)F)ccc3F)c(F)c2)c2cnc(NCCCn3ccnc3)nc21` [TCMDC-141612]: the “% Inhibition” value is listed as 3.105%. Turning to `CCc1ccc(C(=O)NC(=O)c2ccccc2O)cc1` [TCMDC-123479], the “% Inhibition” value was found to be 19.58%. The result for `COc1ccc(NC(=O)/C=C/c2ccccc2Cl)cc1OCCN1CCC(Cc2cc3ccccc3[nH]2)CC1` [TCMDC-140920] reads -36.18%; that for `CC(C)(C)OC(=O)[C@H](CC(N)=O)NC(=O)c1ccc(-c2ccc(-c3nc4cc(C(F)(F)F)ccc4[nH]3)s2)cc1` [TCMDC-132340], -23.75%. The result for `Cc1ccc(Nc2nc(N/N=C/c3cccc(O)c3)nc(Nc3ccc([N+](=O)[O-])cc3)n2)cc1C` [TCMDC-124125] reads -28.14%; that for `Cc1ccc(/C=C/C(=O)NCCCCCN2CCCN(C(=O)Nc3ccc(Cl)c(Cl)c3)CC2)cc1` [TCMDC-136111], -64.67%; that for `CCCCCCCSc1ccc(CC(C)NCC(O)c2cccc(Cl)c2)cc1` (stereo not drawn) [TCMDC-131493], 21.35%. With `Cc1ccc2c(NC(=O)Nc3ccc(N(C)C)cc3)cc(C)nc2c1` [TCMDC-140144] the figure was -85.96%; with `Cc1cccc2[nH]c(-c3ccc(-c4ccc(CN5CCCC(N)C5)cc4)cc3)nc12` (stereo not drawn) [TCMDC-133863], 93.4%; with `CN1CCN(CCCN(Cc2ccc(-c3cccc(CNCc4ccc5c(c4)OCO5)c3)cc2)C(=O)Nc2ccccc2)CC1` [TCMDC-140606], 65.32%.

With `COC(=O)CCCCOc1cc(Cc2cnc(N)nc2N)cc(OC)c1OC` [TCMDC-138041], the “% Inhibition” value is 1.908%. In the case of `c1ccc(CNc2nc(NCCN3CCCCC3)nc3ccccc23)cc1` [TCMDC-137554], the “% Inhibition” value is on record as 18.64%. With `Cc1cc(N[C@@H](CC(C)C)C(=O)NCCOc2ccccc2)nc(NCC2CCCCC2)n1` [TCMDC-134919] the figure was -82.39%; with `Cc1[nH]c2ccccc2c(=O)c1-c1ccc(Cl)cc1` [TCMDC-137172], 25.44%. With `Cc1cccc(C(=O)Nc2ccnc(N3CCC(N(C)Cc4ccc(C#N)cc4)CC3)c2)c1` [TCMDC-134977] the figure was 5.364%; with `O=C(Nc1ccc(Cl)cc1)c1cc(Cl)ccc1NC(=O)C1CCc2ccccc2O1` (stereo not drawn) [TCMDC-136640], -15.02%; with `CCOC(=O)c1c(NC(=O)c2ccccc2)sc2c(O)c(CNC3CCCCC3)ccc12` [TCMDC-124070], 25.8%.

With `COc1ccc(-c2ccc(NC(=O)c3ccc(Cl)cc3)cc2)cc1CN1CCC(O)CC1` [TCMDC-133337], the “% Inhibition” value amounted to 0.3946%. With `O=S(=O)(c1ccc(NC(=S)NN=Cc2ccccn2)cc1)N1CCCCC1` [TCMDC-125787] the figure was 60.8%; with `C=CCNc1cc(-c2ccccn2)nc(-c2ccccn2)n1` [TCMDC-123787], 23.88%.

For `CCC[C@@H]([C@@H](CC(C)C)C(=O)N[C@@H](CCCCNC(=O)c1ccccn1)C(=O)Nc1nccs1)N(O)C=O` [TCMDC-137550], the “% Inhibition” value was 43.83%.

`COc1cccc(C2CCN(CCN3CCC(NC(=O)c4ccc(-c5ccc(C#N)cc5)cc4)CC3)CC2)c1` [TCMDC-138860]: the “% Inhibition” value is on record as -1.987%. The result for `Cc1cc(NC(=O)Nc2ccc3ccn(C)c3c2)c2ccccc2n1` [TCMDC-140057] reads 10.89%; that for `CCC[C@@H]([C@@H](CC1CCCCC1)C(=O)N[C@H](C(=O)Nc1nccs1)C(C)(C)SC)N(O)C=O` [TCMDC-138113], -0.06569%; that for `CCN1CCC(N(Cc2ccc(-c3ccc(C(F)(F)F)cc3)o2)C(=O)Cn2c(CCc3cccc(F)c3F)nc(=O)c3ccccc32)CC1` [TCMDC-141281], 92.96%. The result for `COc1cc(Cc2cnc(N)nc2N)ccc1OCc1ccc(NC(C)=O)cc1` [TCMDC-138675] reads 89.66%; that for `O=C(NC1CCCCC1)N(Cc1ccc(-c2ccc(CNCc3ccc4c(c3)OCO4)cc2)cc1)C1CCN(Cc2ccccc2)CC1` [TCMDC-140641], 57.56%. On to `CCOc1ccc(-c2nonc2NC(=O)c2ccccc2OC)cc1OCC` [TCMDC-125198], for which the “% Inhibition” value is reported as 87.63%. With `O=C(/C=C/c1ccc(Cl)c(Cl)c1)NCCCCCN1CCCN(C(=O)Nc2ccc(Cl)c(C(F)(F)F)c2)CC1` [TCMDC-135762] the figure was -47.47%; with `O=C(NCCCCN1CCC(c2ccc3c(c2OCCO)CCCC3)CC1)c1ccc(-c2ccc(C(F)(F)F)cc2)cc1` [TCMDC-138714], 98.87%.

As for `Cc1noc(C)c1-c1ccc2c(Nc3nccc4ccccc34)c(C(N)=O)cnc2c1` [TCMDC-136456], the “% Inhibition” value was found to be 97%.

With `COc1cc2nc(-c3ccc(Br)cc3)cc(N)c2cc1OC` [TCMDC-138933], the “% Inhibition” value was found to be 106.9%. With `COc1ccc(C2CC(=O)C3=C(C2)NC(C)=C(C(=O)OC(C)C)C3c2ccc(O)cc2)cc1OC` (stereo not drawn) [TCMDC-125633] the figure was 43.1%; with `CC(C)N1CCC(N(Cc2ccc(-c3ccc(C(F)(F)F)cc3)cc2)C(=O)CCCn2c(CCc3cccc(F)c3F)nc(=O)c3ccccc32)CC1` [TCMDC-141316], 88.07%; with `CN1CCN(c2ccc(-c3nc4c(C(N)=O)c(OCc5cc(Cl)cc(Cl)c5)ccc4[nH]3)cc2)CC1` [TCMDC-133563], 101.6%. The result for `CCOc1cc(C(=O)Nc2ccc(-c3nc4ccccc4[nH]3)cc2)cc(OCC)c1OCC` [TCMDC-125676] reads -48.5%.
